Experimental data: paper PMC7826789 (International Journal of Molecular Sciences, 2021)

Tests used:
Conditions in all cases: Compound Concentration (nM):1000
[1] = tested on: T1, MRCKA
T1 construct: gene CDC42BPA

[2] = tested on: T2, MRCKB
T2 construct: gene CDC42BPB

[3] = tested on: MST1R
[4] = tested on: T3, MST1
T3 construct: gene STK4

[5] = tested on: T4, MST2
T4 construct: gene STK3

[6] = tested on: T5, MST3
T5 construct: gene STK24

[7] = tested on: MST4
[8] = tested on: MTOR
[9] = tested on: MUSK
[10] = tested on: MYLK2
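Also: KINOMEscan scanMAX binding as percent activity remaining versus control; lower means stronger binding.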

SMILES	Percent Control [1] [%]	Percent Control [2] [%]	Percent Control [3] [%]	Percent Control [4] [%]	Percent Control [5] [%]	Percent Control [6] [%]	Percent Control [7] [%]	Percent Control [8] [%]	Percent Control [9] [%]	Percent Control [10] [%]
Cl.O=S1CCN(Cc2ccc(-c3ccc4ncnc(Nc5ccc(OCc6ccccc6)c(F)c5)c4c3)o2)CC1 [GW576924A]	100	100	100	100	100	100	100	100	100	100
C[C@@H](Oc1cc(-n2cnc3ccc(OC4CCN(C)CC4)cc32)sc1C(N)=O)c1ccccc1Cl [GSK579289A]	100	88	100	77	24	84	59	95	85	48
Cl.O=C(Nc1ccc(Oc2ccc3[nH]c(NC(=O)c4ccccc4)nc3c2)cc1)Nc1cc(C(F)(F)F)ccc1F [GW709042A]	85	90	100	73	100	100	69	82	19	91
COc1ccc2[nH]c3c4[nH]c5ccc(OC)cc5c4c4c(c3c2c1)C(=O)NC4=O [GW296115X]	76	89	93	100	82	76	85	100	83	82
CN1CCN(C(=O)c2ccc(NC(=O)Nc3ccc(N(C)c4ccnc(Nc5ccc(CS(C)(=O)=O)cc5)n4)cc3)cc2)CC1.Cl [GW830263A]	89	86	41	96	16	47	11	100	11	36
COc1cc2ncn(-c3cc(O[C@H](C)c4ccccc4Cl)c(C(N)=O)s3)c2cc1OC [GSK237701A]	89	96	94	43	0	93	91	100	89	45
COC(=O)Nc1nc2ccc(Oc3ccc(NC(=O)Nc4cc(C(F)(F)F)ccc4F)cc3)cc2s1.Cl [GW693917A]	90	96	100	100	100	95	72	100	9.7	47
CN(C)c1cc2c(Nc3ccc4c(cnn4Cc4ccccc4)c3)ncnc2cn1 [GW282974X]	100	84	100	100	83	90	83	100	95	98
CC1=C(C(=O)Nc2ccc3[nH]ncc3c2)C(c2ccc(Cl)c(Cl)c2)CC(=O)N1 (stereo not shown) [GSK299115A]	100	75	91	90	94	70	66	100	100	100
CCS(=O)(=O)c1ccc(OC)c(Nc2ncc(-c3cccc(OC)c3)o2)c1 [GW580509X]	100	100	100	100	100	100	100	100	100	100
O=C(Nc1n[nH]c2nc(-c3ccc(O)cc3)c(Br)cc12)C1CC1 [SB-725317]	100	100	100	100	100	100	77	100	100	5.9
Cl.c1ccc(Cc2nc3ccc(Nc4ncnc5ccccc45)cc3[nH]2)cc1 [GR269666A]	100	100	100	100	100	100	100	100	100	100
COc1cc(/C=N/Nc2ncnc3[nH]ncc23)ccc1O [GW578748X]	100	100	100	100	86	93	20	96	100	81
NS(=O)(=O)c1ccc(N/N=C2\C(=O)Nc3ccc(-c4cnco4)cc32)cc1 [GW276655]	100	98	92	100	40	77	53	100	100	73
COc1cccc(-c2c[nH]c3c(N/N=C/c4ccncc4)ncnc23)c1 [GW814408X]	100	100	88	100	100	74	21	100	100	68
CC(C)COC(=O)c1ccc2c(c1)/C(=C/Nc1ccc(S(N)(=O)=O)cc1)C(=O)N2 [GW416981X]	100	100	100	100	1.1	98	31	100	100	100

SMILES	Percent Control [1] [%]	Percent Control [2] [%]	Percent Control [3] [%]	Percent Control [4] [%]	Percent Control [5] [%]	Percent Control [6] [%]	Percent Control [7] [%]	Percent Control [8] [%]	Percent Control [9] [%]	Percent Control [10] [%]
Cc1cc(O)cc(C)c1/C=C/c1cncc(C(N)=O)c1 [GW435821X]	100	100	100	100	100	100	69	100	100	100
CCc1ccc(Oc2nccc(-c3c(-c4ccc(F)cc4)ncn3C3CCNCC3)n2)cc1 [SB-242719]	68	17	100	88	66	90	61	89	100	80
NS(=O)(=O)c1ccc(Nc2ncc(-c3ccccc3)o2)cc1 [GW572399X]	100	100	100	100	100	100	65	88	100	100
COc1ccc2c(-c3ccnc(Nc4cccc(OC(F)(F)F)c4)n3)cnn2n1 [GW810372X]	100	99	100	100	100	98	60	100	100	100
C/C(Nc1ccc(S(N)(=O)=O)cc1)=C1/C(=O)Nc2ccccc21 [GW335962X]	100	92	100	82	100	27	8.4	96	100	100
CCn1c(-c2nonc2N)nc2c(C#CC(C)(C)O)nc(OCCNC)cc21.Cl [GSK949675]	100	100	100	100	100	100	100	85	100	98
COc1ccc2cc(-c3c(-c4ccncc4)nc(-c4ccc(S(C)(=O)=O)cc4C)n3C)ccc2c1 [SB-633825]	93	88	85	66	60	100	82	100	99	100
Cl.O=C(Nc1ccc(Oc2ccc3[nH]c(NC(=O)c4ccco4)nc3c2)cc1)Nc1cc(C(F)(F)F)ccc1F [GW683134A]	94	89	100	100	100	100	87	100	5.6	38
NS(=O)(=O)c1ccc(N/N=C2\C(=O)Nc3ccc(C(=O)NCCc4c[nH]cn4)cc32)cc1 [GW300660X]	100	100	100	100	60	100	25	91	100	100
COc1cc(C)c(N(C)C(=O)CN(C)C)cc1Nc1nc(Nc2cccc(F)c2C(N)=O)c2cc[nH]c2n1 [GSK2219385]	100	94	100	100	85	93	100	100	84	100
COc1cc2ncnc(Nc3ccc4c(cnn4Cc4ccccc4)c3)c2cc1OC.Cl [GW282449A]	100	100	100	100	100	100	94	100	100	100
O=C1Nc2ccc(C(=O)c3ccco3)cc2C1=Cc1cc(Cl)c(O)c(Cl)c1 [GW406108X]	100	100	100	93	0	86	79	100	100	100
COc1cc(C=NNc2ncnc3c2cnn3-c2ccccc2)ccc1O [GW513184X]	100	100	29	100	94	100	58	93	100	43
Cl.O=C(O[C@H]1CN[C@H](C#Cc2cc3ncnc(Nc4ccc5c(cnn5Cc5ccccc5)c4)c3s2)C1)N1CCOCC1 [GSK200398A]	100	86	100	100	100	83	100	100	100	100
NS(=O)(=O)c1ccc(N/N=C2\C(=O)Nc3ccc(C(=O)NCc4ccncc4)cc32)cc1 [GW300657X]	100	98	100	100	45	73	75	97	83	100
